For 53 compounds, INHIBITION results are on record in ChEMBL document CHEMBL4513216, “Probing the Open Global Health Chemical Diversity Library for Multistage-Active Starting Points for Next-Generation Antimalarials” (ACS Infect Dis, 2020).

Screen size: about 69,000 compounds; about 8,600 (12%) showed an effect of 50% or more. This is one part of a sample in which strong results are shown more often than they occur.

In this test the test system is Plasmodium berghei. The experiment in a line: Screen against P. berghei liver stage (PbLuc), transformed with Luciferase, at 10uM. As to conditions: tested at 10 uM. Format: functional, HepG2.
`COCC1COCCC12CCN(CCc1ccccc1)CC2` (stereo not drawn): the INHIBITION came to 2.3%.
As for `Cn1ncc2c(NCCC34CCCN3CCC4)nc(C3CCCC3)nc21`, the figure is -12.2%; as for `CSc1ccc(OCCN2CCC(n3cncn3)CC2)cc1`, 27.6%; as for `CN(C)c1cc(CNC(=O)c2cccc(F)c2)ccn1`, 24%.
Turning to `Cc1ccc(F)c(C(=O)Nc2c(C(N)=O)n[nH]c2C)c1`, the INHIBITION was -18.3%.
In the case of `CN1CCN(C(=O)c2ccc(=O)n(C)c2)Cc2ccccc21`, the INHIBITION was determined as 40.3%.
Regarding `COCCN1CCC(CN(CC2CCCO2)C(=O)Cc2cccs2)CC1` (stereo not drawn), the INHIBITION was 4.35%.
Regarding `N#Cc1c(Cl)nsc1NCc1ccc(N2CCC(CO)CC2)cc1`, the INHIBITION was 30.9%.
As for `c1ccc(OCCNC2CCN(c3ncccn3)CC2)cc1`, the figure is -32.6%; as for `Cc1ccc(C)c(OCc2cc(C(=O)N(C)CC(O)CO)no2)c1` (stereo not drawn), 10.4%.
Consider `c1cncc(CN2CCCn3nnc(COCC4CC4)c3C2)c1`, for which the INHIBITION turned out to be 64.7%.
Take `CSc1ccc(-c2nc(CN3CCC(NC(C)=O)CC3)c(C)o2)cc1`: the INHIBITION amounted to 5.51%.
`CN(C(=O)c1ccc(-n2ncc(C#N)c2N)cc1)C1CCCC1`: the INHIBITION is listed as -8.11%.
As for `COc1ccc2c(c1)CCCN2C(=O)CN1CCOC(CN(C)C)C1` (stereo not drawn), the figure is 3.68%; as for `COc1ccc(C)nc1NC(=O)Cc1c(C)nn(C)c1C`, 41.6%.
Under `CN(C)CCN(Cc1cccc(F)c1)C(=O)c1ccc2nccn2c1` stands 2.91%; under `COc1ccccc1CN(C)C(=O)NCc1c(C)cc(C)[nH]c1=O`, -13.3%.
Under `CC1CN(Cc2cccnc2)CCN1c1ccc2nncn2n1` (stereo not drawn) stands 16.9%; under `CNC(=O)[C@H]1C[C@H]2CN(C(=O)NC(C)C)C[C@@H]1O2`, 57.5%; under `CC(C)C(=O)N1CCN(C(=O)N(C)C)CC2(CC(=O)N(C)C2)C1` (stereo not drawn), 39.8%.
In the case of `O=C(CC1CC1)N1CCc2ncc(CN3CCOCC3)n2CC1`, the INHIBITION was determined as 42.7%.
As for `CCOCCCNC(=O)C(C)n1cc(Br)cn1` (stereo not drawn), the figure is 5.05%; as for `CC(C)NC1CCc2[nH]c(=O)ccc2C1` (stereo not drawn), 86.2%.
As for `O=C(NC1CC1)[C@H]1C[C@H]2OCC[C@H]2N(Cc2cccc3ccccc23)C1`, the figure is 11.4%.
As for `COc1nn(C)c2c1CCCN(C(=O)c1ccc3c(c1)OCO3)C2`, the figure is 20.9%.
As for `CS(=O)(=O)NC1CCN(Cc2ccc(OCc3ccccn3)cc2)CC1`, the INHIBITION is recorded as -1.83%.
Under `CN1CCN(C2CCN(Cc3cn4ccccc4n3)CC2)C1=O` stands -22.3%; under `COc1ccc(CCC2CCCCN2)cc1` (stereo not drawn), 49.6%; under `c1cc(CN2C[C@@H]3OCCN(CCN4CCCC4)[C@@H]3C2)co1`, 15.7%.
As for `O=C(Cc1ccc(O)c(Cl)c1)N1CCCCC1CCn1cccn1` (stereo not drawn), the figure is 60.1%; as for `Cc1ccc(C)c(Sc2nccn(C)c2=O)c1`, -13.1%.
Take `CN(C)c1ncc(NC(=O)c2cccc(Nc3cnn(C)c3)c2)cn1`: the INHIBITION was 36.5%.
As for `Cc1nnc(NC(=O)CN(C)C2CCCN(c3cccnn3)C2)s1` (stereo not drawn), the figure is 12.7%.
As for `O=C([C@@H]1CCO[C@@H]2CCN(Cc3ccc(F)cc3)C[C@H]21)N1CCCCO1`, the figure is 30.3%; as for `CCc1cnc(CN(C)C2CCN(CC(=O)Nc3nccs3)C2)o1` (stereo not drawn), 52.3%; as for `Cn1cc(C(=O)N2CCCC(c3ncc[nH]3)C2)cn1` (stereo not drawn), -24.9%.
Under `COCCN1C[C@@H]2[C@@H](OC)CCN(Cc3ccc(C)o3)[C@@H]2C1` stands 15.4%; under `O=C(CN1CCCCC1)Nc1cc(C(F)(F)F)ccc1-n1cccc1`, 9%.
For `CN1CCOC(CNCc2coc(-c3ccccc3Cl)n2)C1` (stereo not drawn), the INHIBITION was determined as 16.8%.
As for `Cc1csc(N2CCN(CC(=O)NC3CCOCC3)CC2C)n1` (stereo not drawn), the figure is 45.6%; as for `OC(COCc1cccs1)CN1CCc2c(ncn2C2CC2)C1` (stereo not drawn), 2.97%; as for `O=C(CN1CC(n2cccn2)C1)NCCCc1ccccc1`, 54.4%.
With `CC(=O)N1CC(=O)N(c2cnn(C)c2)CC12CCN(Cc1ccco1)C2` (stereo not drawn), the INHIBITION is 29.7%.
As for `CC(=O)N1CCC2(C1)CN(C(=O)C1CCOC1)C2` (stereo not drawn), the figure is 9.97%; as for `O=C(NCC(O)c1ccc(F)cc1F)c1ccccc1F` (stereo not drawn), -57.9%.
On to `O=C(CCCn1cncn1)NC1CCc2nccn2C1` (stereo not drawn), for which the INHIBITION stood at 62.1%.
`O=C(c1cccc(-c2ncc[nH]2)c1)N1CC[C@H](CO)[C@@H](O)C1`: the INHIBITION came out at -12.1%.
Under `Clc1ccccc1C1(c2ccnc(C3CCCC3)n2)CCNCC1` stands 94.4%.
Under `CC(C)NC(=O)C1CN(C(=O)N(C)C)CC12CCOCC2` (stereo not drawn) stands 89.2%; under `c1cnc(N2CCO[C@H]3CN(Cc4csnn4)C[C@H]32)cn1`, 23.3%; under `COc1cccc(CCC2CCCN(Cc3ncc[nH]3)C2)c1` (stereo not drawn), 65.7%.
Under `Cc1ccnc(N2CCCC(c3nncn3C3CC3)C2)n1` (stereo not drawn) stands 46.6%.
Turning to `CS(=O)(=O)NC[C@]12COC[C@H]1CN(C(=O)N1CCCC1)C2`, the INHIBITION is recorded as 21.3%.
